From PubChem BioAssay (NCATS)
Several values for one entry are separate records, joined by “and”; a condition that tells them apart may be missing. Equal entries are not always repeated. Results filed as inconclusive are left out. Entries that show only a call come without a potency. A number with no mark means an inactive call. Activity calls are given as the source filed them. Calls follow the shape of the dose curve; as a rule, active = well fitted curve in the direction sought with a large enough effect; inconclusive = small, poorly fitted or top-dose-only effect, or another doubt; inactive = no such curve, though single readings can be large; an effect the other way counts as inactive or inconclusive.

Assays:
[1] = tested on: NIH3T3; test: Cytotoxic Profiling of Annotated Libraries Using Quantitative High-Throughput Screening (AID 1296008); details: Five cell lines viability, CellTiter-Glo ATP luminescence, 48-72 h; max response: hits give low values; also: nearly all actives have a fitted effect of over 60% in size
In short: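 Compounds were pin-transferred onto cells and incubated 48 or 72 hr at 37 degree Celsius, 95% humidity. CellTiter-Glo was added, plates sat 10 min at room temperature, then ATP-coupled luminescence was imaged as the viability read-out.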

[2] = tested on: HEK293T; test: qHTS assay to identify novel small-molecules to repurpose for Merkel cell carcinoma treatment (AID 1296009); details: MCC and control cell lines, CellTiter-Glo viability, 72 h; at 44.8 µM (top of the series) unless noted; also: nearly all actives have a fitted effect of over 60% in size; also: potency is read from the fitted curve at half-maximal effect
In short: (§1)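 Cells exposed to NPC (8-point) and MIPE (11-point) compound dilutions for 72 hr at 37 degree celsius; viability read by CellTiter-Glo luminescence, normalized to no-cell and DMSO in-plate controls.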

[3] = tested on: MCC-13; test: as above; details: MCC and control cell lines, CellTiter-Glo viability, 72 h; series mostly up to 46 µM
In short: as §1

[4] = tested on: MCC-26; test: as above; details: MCC and control cell lines, CellTiter-Glo viability, 72 h; series mostly up to 46 µM
In short: as §1

[5] = tested on: MKL-1; test: as above; details: MCC and control cell lines, CellTiter-Glo viability, 72 h; series mostly up to 46 µM
In short: as §1

[6] = tested on: MKL-2; test: as above; details: MCC and control cell lines, CellTiter-Glo viability, 72 h; series mostly up to 46 µM
In short: as §1

[7] = tested on: NIH3T3; test: as above; details: MCC and control cell lines, CellTiter-Glo viability, 72 h; at 44.8 µM (top of the series) unless noted
In short: as §1

[8] = tested on: UISO; test: as above; details: MCC and control cell lines, CellTiter-Glo viability, 72 h; series mostly up to 46 µM
In short: as §1

[9] = tested on: WaGa; test: as above; details: MCC and control cell lines, CellTiter-Glo viability, 72 h; series mostly up to 46 µM
In short: as §1

[10] = tested on: C33A; test: Primary qHTS to identify gynecologic anti-cancer compounds using libraries of approved drugs and bioactive compounds (AID 1345084); details: Gynecologic cancer cell panel viability, ATPlite luminescence, 48 h; series mostly up to 57.5 µM; also: nearly all actives have a fitted effect of over 55% in size
In short: (§2)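 Cells, 1,000 per well, plated 16 h, then exposed 48 h at 37 C to compounds. Viability by ATPlite luminescence after 15 min at room temperature.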

[11] = tested on: CAOV3; test: as above; details: Gynecologic cancer cell panel viability, ATPlite luminescence, 48 h; series mostly up to 57.5 µM
In short: as §2

[12] = tested on: CASKI; test: as above; details: Gynecologic cancer cell panel viability, ATPlite luminescence, 48 h; series mostly up to 57.5 µM
In short: as §2

[13] = tested on: Es-2; test: as above; details: Gynecologic cancer cell panel viability, ATPlite luminescence, 48 h; series mostly up to 57.5 µM
In short: as §2

[14] = tested on: HeLa; test: as above; details: Gynecologic cancer cell panel viability, ATPlite luminescence, 48 h; series mostly up to 57.5 µM
In short: as §2

[15] = tested on: Hek293T; test: as above; details: Gynecologic cancer cell panel viability, ATPlite luminescence, 48 h, control line for the selectivity index; series mostly up to 57.5 µM
In short: as §2

[16] = tested on: JEG-3; test: as above; details: Gynecologic cancer cell panel viability, ATPlite luminescence, 48 h; series mostly up to 57.5 µM
In short: as §2

[17] = tested on: OV90; test: as above; details: Gynecologic cancer cell panel viability, ATPlite luminescence, 48 h; series mostly up to 57.5 µM
In short: as §2

[18] = tested on: PA-1; test: as above; details: Gynecologic cancer cell panel viability, ATPlite luminescence, 48 h; series mostly up to 57.5 µM
In short: as §2

[19] = tested on: SKOV3; test: as above; details: Gynecologic cancer cell panel viability, ATPlite luminescence, 48 h; series mostly up to 57.5 µM
In short: as §2

[20] = tested on: HACAT; test: qHTS assay to identify novel small-molecules to repurpose for Merkel cell carcinoma treatment (AID 1296009); details: MCC and control cell lines, CellTiter-Glo viability, 72 h; at 44.8 µM (top of the series) unless noted; also: nearly all actives have a fitted effect of over 60% in size; also: potency is read from the fitted curve at half-maximal effect
In short: as §1

SMILES: CC(=O)OCC(=O)[C@@]1(O)[C@H](C)C[C@H]2[C@@H]3CCC4=CC(=O)C=C[C@]4(C)[C@@]3(F)[C@@H](O)C[C@@]21C
- max response [1]: 4.69%
- outcome [1]: inactive
- outcome [2]: inactive
- Potency [3]: inactive
- Potency [4]: inactive
- Potency [5]: inactive
- Potency [6]: inactive
- outcome [7]: inactive
- Potency [8]: inactive
- Potency [9]: inactive
- Potency [10]: inactive
- Potency [11]: inactive
- Potency [12]: inactive
- Potency [13]: inactive
- Potency [14]: inactive
- Potency [15]: inactive
- Potency [16]: inactive
- Potency [17]: inactive
- Potency [18]: inactive
- Potency [19]: inactive

SMILES: Cc1cc2c(cc1CC(=O)c1sccc1S(=O)(=O)Nc1onc(C)c1Cl)OCO2
- max response [1]: 0.409% and 4.42%
- outcome [20]: inactive
- outcome [2]: inactive
- Potency [3]: inactive
- Potency [4]: inactive
- Potency [5]: inactive
- Potency [6]: inactive
- Potency [8]: inactive
- Potency [9]: inactive
- Potency [10]: inactive
- Potency [11]: inactive
- Potency [12]: inactive
- Potency [13]: inactive
- Potency [14]: inactive
- Potency [15]: inactive
- Potency [16]: inactive
- Potency [17]: inactive
- Potency [18]: inactive
- Potency [19]: inactive

SMILES: CCOC(=O)OC(C)OC1=C(C(=O)Nc2ccccn2)N(C)S(=O)(=O)c2ccccc21 (centres undefined)
- max response [1]: 3.47%
- outcome [20]: inactive
- outcome [2]: inactive
- Potency [3]: inactive
- Potency [4]: inactive
- Potency [5]: inactive
- Potency [6]: inactive
- Potency [8]: inactive
- Potency [9]: inactive
- Potency [10]: inactive
- Potency [11]: inactive
- Potency [12]: inactive
- Potency [13]: inactive
- Potency [14]: inactive
- Potency [15]: inactive
- Potency [16]: inactive
- Potency [17]: inactive
- Potency [18]: inactive
- Potency [19]: inactive

SMILES: COc1c2occc2c(OC)c2c(=O)cc(C)oc12
- max response [1]: -9.5%
- outcome [20]: inactive
- Potency [3]: inactive
- Potency [4]: inactive
- Potency [5]: inactive
- Potency [6]: inactive
- Potency [8]: inactive
- Potency [9]: inactive
- Potency [10]: inactive
- Potency [11]: inactive
- Potency [12]: inactive
- Potency [13]: inactive
- Potency [14]: inactive
- Potency [16]: inactive
- Potency [17]: inactive
- Potency [18]: inactive
- Potency [19]: inactive

SMILES: CN=C(NC#N)Nc1ccc(C2=NNC(=O)CC2C)cc1 (centres undefined)
- max response [1]: -5.93%
- outcome [20]: inactive
- outcome [2]: inactive
- Potency [3]: inactive
- Potency [5]: inactive
- Potency [6]: inactive
- Potency [8]: inactive
- Potency [9]: inactive
- Potency [10]: inactive
- Potency [11]: inactive
- Potency [12]: inactive
- Potency [13]: inactive
- Potency [14]: inactive
- Potency [15]: inactive
- Potency [16]: inactive
- Potency [17]: inactive
- Potency [18]: inactive
- Potency [19]: inactive

SMILES: Cc1cc(O)c(C(C)C)cc1Cl
- max response [1]: 2.6%
- outcome [20]: inactive
- outcome [2]: inactive
- Potency [3]: inactive
- Potency [4]: inactive
- Potency [5]: inactive
- Potency [6]: inactive
- Potency [8]: inactive
- Potency [9]: inactive
- Potency [10]: inactive
- Potency [11]: inactive
- Potency [12]: inactive
- Potency [13]: inactive
- Potency [14]: inactive
- Potency [15]: inactive
- Potency [16]: inactive
- Potency [17]: inactive
- Potency [18]: inactive
- Potency [19]: inactive

SMILES: COC(=O)CCc1ccc(OCC(O)CNC(C)C)cc1 (centres undefined)
- max response [1]: 1.54% and 3.52%
- outcome [20]: inactive
- Potency [3]: inactive
- Potency [4]: inactive
- Potency [5]: inactive
- Potency [6]: inactive
- Potency [8]: inactive
- Potency [9]: inactive
- Potency [10]: inactive
- Potency [11]: inactive
- Potency [12]: inactive
- Potency [13]: inactive
- Potency [14]: inactive
- Potency [15]: inactive
- Potency [16]: inactive
- Potency [17]: inactive
- Potency [18]: inactive
- Potency [19]: inactive

SMILES: Cc1c(N(C)CS(=O)(=O)O)c(=O)n(-c2ccccc2)n1C
- outcome [1]: inactive
- outcome [20]: inactive
- outcome [2]: inactive
- Potency [3]: inactive
- Potency [5]: inactive
- Potency [6]: inactive
- outcome [7]: inactive
- Potency [8]: inactive
- Potency [9]: inactive
- Potency [10]: inactive
- Potency [11]: inactive
- Potency [12]: inactive
- Potency [13]: inactive
- Potency [16]: inactive
- Potency [17]: inactive
- Potency [19]: inactive

SMILES: C[C@H](O)C(=O)Nc1c(I)c(C(=O)NC(CO)CO)c(I)c(C(=O)NC(CO)CO)c1I
- max response [1]: -5.03%
- outcome [20]: inactive
- Potency [3]: inactive
- Potency [4]: inactive
- Potency [5]: inactive
- Potency [6]: inactive
- Potency [8]: inactive
- Potency [9]: inactive
- Potency [10]: inactive
- Potency [11]: inactive
- Potency [12]: inactive
- Potency [13]: inactive
- Potency [14]: inactive
- Potency [16]: inactive
- Potency [18]: inactive
- Potency [19]: inactive

SMILES: Cc1ccc(C(=O)C(C)CN2CCCCC2)cc1 (centres undefined)
- max response [1]: -4.42%
- outcome [1]: inactive
- outcome [20]: inactive; activator
- Potency [3]: inactive
- Potency [5]: inactive
- Potency [6]: 10.6 µM (active)
- outcome [7]: inactive
- Potency [8]: inactive
- Potency [10]: inactive
- Potency [11]: inactive
- Potency [12]: inactive
- Potency [13]: inactive
- Potency [14]: inactive
- Potency [15]: inactive
- Potency [16]: inactive
- Potency [17]: inactive
- Potency [18]: inactive
- Potency [19]: inactive

SMILES: Cc1ncc(CSSCc2cnc(C)c(O)c2CO)c(CO)c1O
- max response [1]: 4.82%
- outcome [20]: inactive
- outcome [2]: inactive
- Potency [3]: inactive
- Potency [4]: inactive
- Potency [5]: inactive
- Potency [6]: inactive
- Potency [8]: inactive
- Potency [9]: inactive
- Potency [10]: inactive
- Potency [11]: inactive
- Potency [12]: inactive
- Potency [13]: inactive
- Potency [14]: inactive
- Potency [15]: inactive
- Potency [16]: inactive
- Potency [17]: inactive
- Potency [18]: inactive
- Potency [19]: inactive

SMILES: CC(O)(P(=O)(O)O)P(=O)(O)O
- max response [1]: 0.0838%
- outcome [20]: inactive
- outcome [2]: inactive
- Potency [3]: inactive
- Potency [4]: inactive
- Potency [5]: inactive
- Potency [8]: inactive
- Potency [9]: inactive
- Potency [10]: inactive
- Potency [11]: inactive
- Potency [12]: inactive
- Potency [13]: inactive
- Potency [14]: inactive
- Potency [15]: inactive
- Potency [16]: inactive
- Potency [17]: inactive
- Potency [18]: inactive
- Potency [19]: inactive

SMILES: CCCCCC=CCC=CCCCCCCCC(=O)OCC
- outcome [1]: inactive
- outcome [20]: inactive
- Potency [3]: inactive
- Potency [4]: inactive
- Potency [6]: 15 µM (active)
- outcome [7]: inactive
- Potency [8]: inactive
- Potency [10]: inactive
- Potency [11]: inactive
- Potency [12]: inactive
- Potency [13]: inactive
- Potency [14]: inactive
- Potency [15]: inactive
- Potency [16]: inactive
- Potency [17]: inactive
- Potency [18]: inactive
- Potency [19]: inactive
